The panel holds about 79,000 compounds, 15% with a hit somewhere; the sample as a whole holds those more often. The source made the active and inactive calls. No stated cut-off is given here; in the data, active means growth inhibition above about 70%; inactive means the rest.
Assays:
[1] = NCI Yeast Anticancer Drug Screen. Data for the wt1 strain (AID 149);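 further: 0% = growth of vehicle-treated wt1 cultures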; conditions: S. cerevisiae wt1 strain (SPY 50644) growth inhibition, active compounds read high
Outline: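 Measured: growth of wt1 yeast under compound versus vehicle treatment, reported as inhibition.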

[2] = NCI Yeast Anticancer Drug Screen. Data for the rad50EPP+ strain (AID 151);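 further: 0% = growth of vehicle-treated control cultures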; conditions: S. cerevisiae rad50 mutant strain, active compounds read high
Outline: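 Measured: growth inhibition of rad50EPP+ yeast. Reference: vehicle-treated controls. Screen uses strains with defined genetic alterations in DNA damage repair or cell cycle control.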

[3] = NCI Yeast Anticancer Drug Screen. Data for the mgt1 strain (AID 153); conditions: S. cerevisiae mgt1 mutant growth inhibition, active compounds read high
Outline: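 Compounds were applied to mgt1 mutant yeast, and growth was then compared against vehicle-treated control cultures to give percent inhibition.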

[4] = NCI Yeast Anticancer Drug Screen. Data for the rad50 strain (AID 155);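 further: 0% = growth of vehicle-only cultures of the same strain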; conditions: S. cerevisiae rad50 strain growth inhibition, active compounds read high
Outline: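 Growth of the mutant yeast was measured after compound exposure and referenced to vehicle-treated cultures.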

[5] = NCI Yeast Anticancer Drug Screen. Data for the mec2-1 strain (AID 157); conditions: S. cerevisiae mec2-1 strain, active compounds read high
Outline: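 Compounds were applied to mec2-1 yeast cells. Their growth was then compared with that of vehicle-treated cultures to give growth inhibition.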

[6] = NCI Yeast Anticancer Drug Screen. Data for the rad14 strain (AID 159);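 further: 0% = growth of vehicle-treated control cultures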; conditions: S. cerevisiae rad14 strain growth inhibition, active compounds read high
Outline: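 Here, inhibition of yeast growth was measured after compound exposure, using a strain with a genetic defect in DNA damage repair and vehicle-treated cultures as the reference.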

[7] = NCI Yeast Anticancer Drug Screen. Data for the sgs1 mgt1 strain (AID 161);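 further: 0% = growth of cultures given vehicle only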; conditions: S. cerevisiae sgs1 mgt1 strain, active compounds read high
Outline: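 This yeast growth screen uses a strain with defined DNA-repair lesions; compound-treated growth is compared with vehicle-treated growth.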

[8] = NCI Yeast Anticancer Drug Screen. Data for the CLN2oe strain (AID 163);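 further: 0% = growth of vehicle-only control cultures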; conditions: S. cerevisiae CLN2oe strain, active compounds read high
Outline: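 Cells of an engineered yeast line with disturbed cell-cycle regulation are treated with compound. Inhibition of growth is then calculated relative to the vehicle-treated reference.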

[9] = NCI Yeast Anticancer Drug Screen. Data for the cln2 rad14 strain (AID 165);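 further: 0% = growth equal to vehicle treated cultures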; conditions: S. cerevisiae cln2 rad14 strain, active compounds read high
Outline: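 Strain: cln2 rad14 yeast, altered in cell cycle control and DNA damage repair. Read-out: growth inhibition vs vehicle.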

[10] = NCI Yeast Anticancer Drug Screen. Data for the bub3 strain (AID 167); conditions: S. cerevisiae bub3 mutant strain, active compounds read high
Outline: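 Whole-cell yeast assay. The mutant strain was incubated with compounds, and growth inhibition was determined by comparison with vehicle-treated cells.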

[11] = NCI Yeast Anticancer Drug Screen. Data for the mlh1 strain (AID 171);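 further: 0% = growth of vehicle-treated control cultures of the same strain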; conditions: S. cerevisiae mlh1 strain growth inhibition, active compounds read high
Outline: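 Test agents were incubated with yeast bearing a defined DNA damage repair or cell cycle control alteration; values are growth inhibition normalised to vehicle-treated cultures.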

[12] = NCI Yeast Anticancer Drug Screen. Data for the sgs1 strain (AID 173);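 further: 0% = growth of vehicle-only control cultures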; conditions: S. cerevisiae sgs1 mutant, active compounds read high
Outline: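 Strain with an altered DNA repair or cell cycle pathway exposed to compound. Growth then measured. Value = inhibition versus vehicle control.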

[13] = NCI Yeast Anticancer Drug Screen. Data for the mlh1 rad18 strain (AID 175); conditions: S. cerevisiae mlh1 rad18 strain growth inhibition, active compounds read high
Outline: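 A repair-deficient yeast strain is exposed to test compound, and growth is scored relative to vehicle-treated controls.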

[14] = NCI Yeast Anticancer Drug Screen. Data for the rad18 strain (AID 177); conditions: S. cerevisiae rad18 mutant growth inhibition, active compounds read high
Outline: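 DNA-repair-defective yeast; compound treatment; growth inhibition scored against vehicle.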

[15] = NCI Yeast Anticancer Drug Screen. Data for the rad52 strain (AID 147);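 further: 0% = growth of vehicle-treated control cultures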; conditions: S. cerevisiae rad52 mutant growth inhibition, active compounds read high
Outline: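 Growth of repair-deficient yeast cells was compared between compound-treated and vehicle-treated cultures to give percent inhibition.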

[16] = NCI Yeast Anticancer Drug Screen. Data for the wt2 strain (AID 169);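 further: 0% = growth of vehicle-treated yeast cultures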; conditions: S. cerevisiae wt2 strain growth inhibition, active compounds read high
Outline: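 Growth of compound-treated yeast is measured and expressed as inhibition relative to vehicle-only controls.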

[17] = at 5.0 µM (retest, dose inferred, filed as 0.5)
[18] = at 50.0 µM (retest, dose inferred, filed as 5.0)

Measured: growth inhibition

Oc1ccc2ccccc2c1C(c1ccc(Cl)cc1)c1c(O)ccc2ccccc12
inactive: [1]; at 1.2 µM 15% | [1]; at 3.7 µM -17% | [1]; at 11.0 µM 2% | [1]; at 33.0 µM 55% | [2]; at 1.2 µM -50% | [2]; at 3.7 µM -61% | [2]; at 11.0 µM -55% | [2]; at 33.0 µM -50% | [2]; at 100.0 µM -44% | [3]; at 1.2 µM -34% | [3]; at 3.7 µM -26% | [3]; at 11.0 µM -14% | [3]; at 33.0 µM 43% | [4]; at 1.2 µM -3% | [4]; at 3.7 µM 3% | [4]; at 11.0 µM 12% | [4]; at 33.0 µM 55% | [4]; at 50.0 µM 68.3% | [5]; at 1.2 µM -72% | [5]; at 3.7 µM -67% | [5]; at 11.0 µM -39% | [5]; at 33.0 µM 56% | [6]; at 1.2 µM -61% | [6]; at 3.7 µM -54% | [6]; at 11.0 µM -60% | [6]; at 33.0 µM -7% | [7]; [17] -2% | [7]; at 50.0 µM 19.4% | [8]; at 1.2 µM 0% | [8]; at 3.7 µM 5% | [8]; at 11.0 µM 21% | [9]; [17] 56% | [10]; at 1.2 µM -6% | [10]; at 3.7 µM -15% | [10]; [17] 29% | [10]; at 11.0 µM -1% | [10]; at 33.0 µM 39% | [11]; at 1.2 µM -41% | [11]; at 3.7 µM -25% | [11]; at 11.0 µM -32% | [11]; at 33.0 µM 26% | [12]; at 1.2 µM -29% | [12]; at 3.7 µM -39% | [12]; at 11.0 µM -25% | [12]; at 33.0 µM 38% | [13]; at 50.0 µM 54% | [14]; at 1.2 µM -30% | [14]; at 3.7 µM -8% | [14]; at 11.0 µM 2% | [14]; at 33.0 µM 50%
active: [1]; at 100.0 µM 84% | [3]; at 100.0 µM 88% | [4]; [17] 99% | [4]; [18] 99% | [4]; at 100.0 µM 89% | [5]; [17] 99% | [5]; [18] 99% | [5]; at 50.0 µM 83.9% | [5]; at 100.0 µM 84% | [6]; at 100.0 µM 84% | [7]; [18] 94% | [8]; at 33.0 µM 83% | [8]; at 100.0 µM 82% | [9]; [18] 95% | [9]; at 50.0 µM 76.8% | [10]; [18] 92% | [10]; at 50.0 µM 78.2% | [10]; at 100.0 µM 87% | [11]; at 100.0 µM 85% | [12]; at 100.0 µM 88% | [13]; [17] 99% | [13]; [18] 99% | [14]; at 100.0 µM 87%

CCOC(=O)c1cnc2c(C(F)(F)F)cccc2c1N=[N+]=[N-]
active: [15]; at 100.0 µM 95% | [3]; at 100.0 µM 93% | [4]; at 100.0 µM 95% | [5]; at 100.0 µM 89% | [6]; at 100.0 µM 98% | [8]; at 100.0 µM 73% | [9]; at 50.0 µM 84.7% | [10]; [18] 91% | [10]; at 100.0 µM 92% | [16]; at 100.0 µM 99% | [11]; at 100.0 µM 98% | [12]; at 100.0 µM 97% | [13]; at 50.0 µM 94.8% | [14]; at 100.0 µM 94%
inactive: [15]; at 1.2 µM 3% | [15]; at 3.7 µM 2% | [15]; at 11.0 µM 2% | [15]; at 33.0 µM 42% | [3]; at 1.2 µM 0% | [3]; at 3.7 µM -2% | [3]; at 11.0 µM 1% | [3]; at 33.0 µM 52% | [4]; at 1.2 µM -6% | [4]; at 3.7 µM -17% | [4]; [17] 15% | [4]; at 11.0 µM 20% | [4]; at 33.0 µM 42% | [4]; [18] 8% | [4]; at 50.0 µM 29.4% | [5]; at 1.2 µM -3% | [5]; at 3.7 µM -4% | [5]; [17] 2% | [5]; at 11.0 µM -4% | [5]; at 33.0 µM 25% | [5]; [18] -5% | [5]; at 50.0 µM 17.6% | [6]; at 1.2 µM 3% | [6]; at 3.7 µM 4% | [6]; at 11.0 µM 3% | [6]; at 33.0 µM 52% | [7]; [17] 5% | [7]; [18] 31% | [7]; at 50.0 µM 0.9% | [8]; at 1.2 µM -1% | [8]; at 3.7 µM -1% | [8]; at 11.0 µM -2% | [8]; at 33.0 µM 21% | [9]; [17] 45% | [9]; [18] 24% | [10]; at 1.2 µM -2% | [10]; at 3.7 µM -3% | [10]; [17] -3% | [10]; at 11.0 µM -4% | [10]; at 33.0 µM 20% | [10]; at 50.0 µM 67.3% | [16]; at 1.2 µM -1% | [16]; at 3.7 µM 1% | [16]; at 11.0 µM 2% | [16]; at 33.0 µM 68% | [11]; at 1.2 µM -1% | [11]; at 3.7 µM 0% | [11]; at 11.0 µM -1% | [11]; at 33.0 µM 56% | [12]; at 1.2 µM 1% | [12]; at 3.7 µM -2% | [12]; at 11.0 µM -7% | [12]; at 33.0 µM 67% | [13]; [17] 1% | [13]; [18] 21% | [14]; at 1.2 µM -5% | [14]; at 3.7 µM -8% | [14]; at 11.0 µM -10% | [14]; at 33.0 µM 40%

O=C1CSC(/C=C/c2ccccc2)N1c1ccc(-c2ccc(-n3c(-c4ccccc4)nc4ccccc4c3=O)cc2)cc1 (centres undefined)
inactive: [1]; at 1.2 µM -2% | [1]; at 3.7 µM -2% | [1]; at 11.0 µM -3% | [1]; at 33.0 µM -6% | [1]; at 100.0 µM 14% | [2]; at 1.2 µM 2% | [2]; at 3.7 µM 10% | [2]; at 11.0 µM 19% | [2]; at 33.0 µM 28% | [2]; at 100.0 µM 29% | [3]; at 1.2 µM -2% | [3]; at 3.7 µM -2% | [3]; at 11.0 µM -4% | [3]; at 33.0 µM 19% | [4]; at 1.2 µM -1% | [4]; at 3.7 µM 3% | [4]; [17] -9% | [4]; at 11.0 µM 5% | [4]; at 33.0 µM 22% | [4]; at 100.0 µM 58% | [5]; at 1.2 µM -1% | [5]; at 3.7 µM 0% | [5]; [17] 0% | [5]; at 11.0 µM 1% | [5]; at 33.0 µM 7% | [5]; [18] 45% | [5]; at 50.0 µM 42.5% | [5]; at 100.0 µM 67% | [6]; at 1.2 µM 1% | [6]; at 3.7 µM 2% | [6]; at 11.0 µM 9% | [6]; at 33.0 µM 31% | [7]; [17] -1% | [7]; [18] 5% | [8]; at 1.2 µM 2% | [8]; at 3.7 µM -1% | [8]; at 11.0 µM -6% | [8]; at 33.0 µM -9% | [8]; at 100.0 µM 22% | [9]; [17] 9% | [9]; [18] 42% | [9]; at 50.0 µM 32.5% | [10]; at 1.2 µM 4% | [10]; at 3.7 µM 12% | [10]; [17] -6% | [10]; at 11.0 µM 22% | [10]; at 33.0 µM 35% | [10]; [18] 65% | [16]; at 1.2 µM -3% | [16]; at 3.7 µM -3% | [16]; at 11.0 µM -4% | [16]; at 33.0 µM 5% | [16]; at 100.0 µM 62% | [11]; at 1.2 µM -2% | [11]; at 3.7 µM -1% | [11]; at 11.0 µM -2% | [11]; at 33.0 µM 18% | [12]; at 1.2 µM -2% | [12]; at 3.7 µM -2% | [12]; at 11.0 µM 0% | [12]; at 33.0 µM 17% | [12]; at 100.0 µM 61% | [13]; [17] -6% | [14]; at 1.2 µM -3% | [14]; at 3.7 µM 1% | [14]; at 11.0 µM 5% | [14]; at 33.0 µM 13% | [14]; at 100.0 µM 46%
active: [3]; at 100.0 µM 81% | [4]; [18] 78% | [4]; at 50.0 µM 75.5% | [6]; at 100.0 µM 79% | [7]; at 50.0 µM 87.2% | [10]; at 50.0 µM 75% | [10]; at 100.0 µM 79% | [11]; at 100.0 µM 77% | [13]; [18] 91% | [13]; at 50.0 µM 84.3%
